This excerpt belongs to a sample that is enriched for the strongest signals.
Columns and labels:
Experiment in all cases: glycan array binding signal (z-score within array); higher = stronger binding
Conditions in all cases: glycan notation: IUPAC condensed, linker removed
[1] = target: Fuc(a1-2)Gal(b1-4)GlcNAc(b1-3)Gal(b1-4)GlcNAc
Outline: (§1)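 The binding signal is a Z-score computed within each array. Data were drawn from 3228 arrays in the Consortium for Functional Glycomics database, restricted to those with a known protein sequence. Scores were averaged over arrays of the same protein sequence at different concentrations or buffers, and over linkers, and negative values can be taken as non-binding.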

[2] = target: Gal(b1-3)GalNAc(b1-3)Gal(b1-4)Glc
Outline: as §1

[3] = target: Gal(b1-4)GlcNAc(b1-2)Man(a1-3)[Gal(b1-4)GlcNAc(b1-2)Man(a1-6)]Man(b1-4)GlcNAc(b1-4)GlcNAc
Outline: as §1

[4] = target: GlcNAc(b1-2)Man(a1-3)[GlcNAc(b1-2)Man(a1-6)]Man(b1-4)GlcNAc(b1-4)GlcNAc
Outline: as §1

[5] = target: GlcNAc(b1-3)Gal(b1-4)GlcNAc
Outline: as §1

[6] = target: Man(a1-2)Man(a1-3)[Man(a1-3)[Man(a1-6)]Man(a1-6)]Man(b1-4)GlcNAc(b1-4)GlcNAc
Outline: as §1

[7] = target: Man(a1-3)[Man(a1-6)]Man(b1-4)GlcNAc(b1-4)GlcNAc
Outline: as §1

[8] = target: Neu5Ac(a2-6)Gal(b1-4)GlcNAc(b1-2)Man(a1-3)[Neu5Ac(a2-6)Gal(b1-4)GlcNAc(b1-2)Man(a1-6)]Man(b1-4)GlcNAc(b1-4)GlcNAc
Outline: as §1

[9] = target: Neu5Ac(a2-6)Gal(b1-4)GlcNAc(b1-3)Gal(b1-4)[Fuc(a1-3)]GlcNAc(b1-3)Gal(b1-4)[Fuc(a1-3)]GlcNAc
Outline: as §1

[10] = target: Neu5Ac(a2-6)GalNAc(b1-4)GlcNAc
Outline: as §1

B1: Tulipa lectin C-1 (Tulipa hybrid) (protein)
chain: MGMALVVALAVALASTVAGQQNVLLSGNTLANEESLSYGSVKFIMQNDCNLVLYGGGFQSNTASNGKKCTLTLNNNGHLIINDGLTGRVVWRNSNAQNPVGRYAAVLRPAPGTADVAIYGPAIWSTNDEFSYQESGVVPHKLGRETPNLPRMQNLLFSGQTLYGTDGMLSSNDGSTTFELSKCQLSLSLGNEVKWKVAPTVENGKENYCHVRLDHRGHLSLLNDDNVVLFRSIPTNGVEPPIGDYVLIVEKGAGYIYGPPIWNTYDNRRYKVASA
- glycan array binding signal (z-score) [1]: -0.2
- glycan array binding signal (z-score) [2]: -0.226
- glycan array binding signal (z-score) [3]: 5.37
- glycan array binding signal (z-score) [4]: 4.39
- glycan array binding signal (z-score) [5]: -0.23
- glycan array binding signal (z-score) [6]: -0.179
- glycan array binding signal (z-score) [7]: 4.98
- glycan array binding signal (z-score) [8]: 5.26
- glycan array binding signal (z-score) [9]: -0.093
- glycan array binding signal (z-score) [10]: -0.003

— the supplement of paper PMC8728848
